Reference: the supplement of paper PMC8728848
About 410 targets per protein were measured; listed, in parts, are those with the strongest signals and a random draw of the rest.

Experiments:
Test in all cases: glycan array binding signal (z-score within array); higher = stronger binding
Conditions in all cases: glycan notation: IUPAC condensed, linker removed; mutation: W10H
[1] = molecular target: Fuc(a1-2)Gal(b1-3)GalNAc(b1-3)Gal(a1-4)Gal(b1-4)Glc
How it was run: (§1)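 The binding signal is a Z-score computed within each array. Data were drawn from 3228 arrays in the Consortium for Functional Glycomics database, restricted to those with a known protein sequence. Scores were averaged over arrays of the same protein sequence at different concentrations or buffers, and over linkers, and negative values can be taken as non-binding.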

[2] = molecular target: Fuc(a1-2)Gal(b1-3)[Fuc(a1-4)]GlcNAc
How it was run: as §1

[3] = molecular target: Fuc(a1-2)Gal(b1-4)[Fuc(a1-3)]GlcNAc(b1-3)Gal(b1-4)[Fuc(a1-3)]GlcNAc(b1-3)Gal(b1-4)[Fuc(a1-3)]GlcNAc
How it was run: as §1

[4] = molecular target: Fuc(a1-2)Gal(b1-4)[Fuc(a1-3)]GlcNAc(b1-3)[Neu5Ac(a2-6)Gal(b1-4)GlcNAc(b1-6)]Gal(b1-4)Glc
How it was run: as §1

[5] = molecular target: Fuc(a1-2)[Gal(a1-3)]Gal(b1-3)GlcNAc(b1-3)GalNAc
How it was run: as §1

[6] = molecular target: Fuc(a1-2)[Gal(a1-3)]Gal(b1-3)GlcNAc(b1-6)GalNAc
How it was run: as §1

[7] = molecular target: Fuc(a1-2)[Gal(a1-3)]Gal(b1-4)GlcNAc(b1-2)Man
How it was run: as §1

[8] = molecular target: Fuc(a1-2)[Gal(a1-3)]Gal(b1-4)GlcNAc(b1-3)[Fuc(a1-2)[Gal(a1-3)]Gal(b1-4)GlcNAc(b1-6)]GalNAc
How it was run: as §1

[9] = molecular target: Fuc(a1-2)[GalNAc(a1-3)]Gal(b1-3)GalNAc(b1-3)Gal(a1-4)Gal(b1-4)Glc
How it was run: as §1

[10] = molecular target: Fuc(a1-3)[Gal(b1-4)]GlcNAc(b1-2)Man(a1-3)[Fuc(a1-3)[Gal(b1-4)]GlcNAc(b1-2)Man(a1-6)]Man(b1-4)GlcNAc(b1-4)[Fuc(a1-6)]GlcNAc
How it was run: as §1

[11] = molecular target: Fuc(a1-3)[Gal(b1-4)]GlcNAc(b1-3)Gal(b1-4)[Fuc(a1-3)]GlcNAc
How it was run: as §1

[12] = molecular target: Fuc(a1-3)[Gal(b1-4)]GlcNAc(b1-3)GalNAc
How it was run: as §1

[13] = molecular target: Fuc(a1-3)[GalNAc(b1-4)]GlcNAc6S
How it was run: as §1

Gal(a1-2)Gal = molecular target: Gal(a1-2)Gal
How it was run: as §1

Gal(a1-3)Gal(b1-3)GlcNAc = molecular target: Gal(a1-3)Gal(b1-3)GlcNAc
How it was run: as §1

Gal(a1-4)Gal(b1-4)Glc = molecular target: Gal(a1-4)Gal(b1-4)Glc
How it was run: as §1

[14] = molecular target: Gal(a1-4)Gal(b1-4)GlcNAc(b1-3)Gal(b1-4)Glc
How it was run: as §1

Gal(b1-2)Gal = molecular target: Gal(b1-2)Gal
How it was run: as §1

Gal(b1-3)Gal = molecular target: Gal(b1-3)Gal
How it was run: as §1

Gal(b1-3)GlcNAc(b1-2)Man = molecular target: Gal(b1-3)GlcNAc(b1-2)Man
How it was run: as §1

[15] = molecular target: Gal(b1-3)GlcNAc(b1-3)Gal(b1-4)[Fuc(a1-3)]GlcNAc
How it was run: as §1

[16] = molecular target: Gal(b1-3)[GlcNAc(b1-6)]GalNAc
How it was run: as §1

[17] = molecular target: Gal(b1-4)GlcNAc(b1-2)Man(a1-3)[Gal(b1-4)GlcNAc(b1-2)Man(a1-6)]Man(b1-4)GlcNAc(b1-4)GlcNAc
How it was run: as §1

[18] = molecular target: Gal(b1-4)GlcNAc(b1-2)[Gal(b1-4)GlcNAc(b1-4)]Man(a1-3)[GlcNAc(b1-4)][Gal(b1-4)GlcNAc(b1-2)[Gal(b1-4)GlcNAc(b1-6)]Man(a1-6)]Man(b1-4)GlcNAc(b1-4)GlcNAc
How it was run: as §1

[19] = molecular target: Gal(b1-4)GlcNAc(b1-2)[Gal(b1-4)GlcNAc(b1-6)]Man(a1-6)[Gal(b1-4)GlcNAc(b1-2)Man(a1-3)]Man(b1-4)GlcNAc(b1-4)[Fuc(a1-6)]GlcNAc
How it was run: as §1

[20] = molecular target: Gal(b1-4)GlcNAc(b1-2)[Gal(b1-4)GlcNAc(b1-6)]Man(a1-6)[GlcNAc(b1-4)][Gal(b1-4)GlcNAc(b1-2)Man(a1-3)]Man(b1-4)GlcNAc(b1-4)GlcNAc
How it was run: as §1

[21] = molecular target: Gal(b1-4)GlcNAc(b1-3)Gal(b1-4)GlcNAc(b1-2)[Gal(b1-4)GlcNAc(b1-3)Gal(b1-4)GlcNAc(b1-6)]Man(a1-6)[Gal(b1-4)GlcNAc(b1-3)Gal(b1-4)GlcNAc(b1-2)Man(a1-3)]Man(b1-4)GlcNAc(b1-4)GlcNAc
How it was run: as §1

[22] = molecular target: Gal(b1-4)GlcNAc(b1-3)Gal(b1-4)GlcNAc(b1-6)[Gal(b1-3)]GalNAc
How it was run: as §1

[23] = molecular target: Gal(b1-4)GlcNAc(b1-3)[Fuc(a1-3)GlcNAc(b1-6)]Gal(b1-4)Glc
How it was run: as §1

[24] = molecular target: Gal(b1-4)GlcNAc(b1-6)GalNAc
How it was run: as §1

B1: Banana lectin (Musa acuminata) (protein)
chain: MNGAIKVGAHGGNGGSAFDMGPAYRIISVKIFSGDVVDGVDVTFTYYGKTETRHYGGSGGTPHEIVLQEGEYLVGMAGEVANYHGAVVLGKLGFSTNKKAYGPFGNTGGTPFSLPIAAGKISGFFGRGGKFLDAIGVYLEPLEHHHHHH
In the case of B1, the “glycan array binding signal (z-score)” value [1] is reported as -0.164, the “glycan array binding signal (z-score)” value [2] is reported as -0.188 and the “glycan array binding signal (z-score)” value [3] is reported as -0.169. The “glycan array binding signal (z-score)” value [4] was -0.189, the “glycan array binding signal (z-score)” value [5] was -0.17 and the “glycan array binding signal (z-score)” value [6] was -0.147. The “glycan array binding signal (z-score)” value [7] was -0.169, the “glycan array binding signal (z-score)” value [8] was -0.183 and the “glycan array binding signal (z-score)” value [9] was -0.156. For the same binder, the “glycan array binding signal (z-score)” value [10] was -0.148, the “glycan array binding signal (z-score)” value [11] was -0.146 and the “glycan array binding signal (z-score)” value [12] was -0.16. The “glycan array binding signal (z-score)” value [13] was -0.194, the “glycan array binding signal (z-score)” value (Gal(a1-2)Gal) was -0.177 and the “glycan array binding signal (z-score)” value (Gal(a1-3)Gal(b1-3)GlcNAc) was -0.171. The “glycan array binding signal (z-score)” value (Gal(a1-4)Gal(b1-4)Glc) was -0.169, the “glycan array binding signal (z-score)” value [14] was -0.141 and the “glycan array binding signal (z-score)” value (Gal(b1-2)Gal) was -0.172. For the same binder, the “glycan array binding signal (z-score)” value (Gal(b1-3)Gal) was -0.168, the “glycan array binding signal (z-score)” value (Gal(b1-3)GlcNAc(b1-2)Man) was -0.145 and the “glycan array binding signal (z-score)” value [15] was -0.174. The “glycan array binding signal (z-score)” value [16] was -0.157, the “glycan array binding signal (z-score)” value [17] was -0.187 and the “glycan array binding signal (z-score)” value [18] was -0.175. The “glycan array binding signal (z-score)” value [19] was -0.143, the “glycan array binding signal (z-score)” value [20] was -0.204 and the “glycan array binding signal (z-score)” value [21] was -0.113. The “glycan array binding signal (z-score)” value [22] was -0.088, the “glycan array binding signal (z-score)” value [23] was -0.141 and the “glycan array binding signal (z-score)” value [24] was -0.163.
